# ROC1-CUL1 inh = blocks human RBX1-Cullin-1 di-ubiquitin formation. P62877+Q13616. in vitro K48 di-Ub FRET, acceptor:donor ratio, 45 min. inhibition, % at 10 µM. 0.6% of 140,000 active. AID 1347404; in the data active means inhibition above about 25%
# Target sequence (P62877 whole entry, looked up): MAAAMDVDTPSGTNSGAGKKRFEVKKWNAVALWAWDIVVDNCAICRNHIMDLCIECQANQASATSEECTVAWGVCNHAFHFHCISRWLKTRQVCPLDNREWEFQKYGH
# Target sequence (Q13616 whole entry, looked up): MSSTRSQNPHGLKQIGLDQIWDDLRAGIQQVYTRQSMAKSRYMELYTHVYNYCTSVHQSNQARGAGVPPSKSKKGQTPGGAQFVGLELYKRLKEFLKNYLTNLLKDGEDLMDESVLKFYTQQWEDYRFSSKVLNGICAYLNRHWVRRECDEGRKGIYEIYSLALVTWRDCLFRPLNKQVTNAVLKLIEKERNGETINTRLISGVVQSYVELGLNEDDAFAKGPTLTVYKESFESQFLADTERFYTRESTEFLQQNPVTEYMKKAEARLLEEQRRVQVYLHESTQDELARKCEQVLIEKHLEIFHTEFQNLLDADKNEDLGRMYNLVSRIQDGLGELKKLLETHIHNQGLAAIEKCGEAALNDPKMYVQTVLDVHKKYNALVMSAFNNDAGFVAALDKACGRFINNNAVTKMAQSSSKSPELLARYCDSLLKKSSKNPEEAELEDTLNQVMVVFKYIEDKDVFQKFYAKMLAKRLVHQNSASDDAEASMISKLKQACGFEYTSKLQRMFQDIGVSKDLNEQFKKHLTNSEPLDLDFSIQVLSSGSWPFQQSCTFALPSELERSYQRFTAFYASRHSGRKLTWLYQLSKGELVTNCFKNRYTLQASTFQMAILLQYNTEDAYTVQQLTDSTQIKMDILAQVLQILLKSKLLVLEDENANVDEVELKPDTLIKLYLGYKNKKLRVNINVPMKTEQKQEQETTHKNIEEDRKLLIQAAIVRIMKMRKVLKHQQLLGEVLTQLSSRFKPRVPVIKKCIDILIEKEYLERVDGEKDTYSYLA
# Numbers without * were called inactive. The full list was thinned out, with hits kept by preference.
SMILES,ROC1-CUL1 inh
O=C1NN(c2ccc(Cl)cc2)C(=O)/C1=C\c1ccc(F)cc1,38*
COc1cc(/C=C2/C(=O)N(c3cccc(Cl)c3)N=C2C)ccc1OC(=O)c1cccs1,-9
CN=C1CC=CC=C(C(=O)/C=C/c2cccc(Oc3ccccc3)c2)C1=O,104*
O=C1CC(Nc2ccc(CCO)cc2)C(=O)N1c1ccc(Cl)cc1 (centres undefined),-3
O=C(Cn1nc(C(F)(F)F)cc1C1CC1)Nc1ccc(F)c(Cl)c1,6
CCCCS(=O)(=O)Nc1ccccc1C,-3
COc1ccc(OC)c(N(CC(=O)Nc2ccc(F)cc2)S(=O)(=O)c2ccccc2)c1,8
CCN=C1CC=CC=C(c2ccc3ccccc3n2)C1=O,-4
COc1ccc(C(=O)c2sc(NC(=O)c3ccccc3)nc2-c2ccccc2)cc1,-2
Clc1nc2ccccc2n2c(-c3ccccc3)nnc12,25*
CCOC(=O)c1nn(-c2ccccc2C(=O)O)c(N)c1C(N)=S,10
C=CCn1c(SCC(=O)Nc2sccc2C#N)nc2sc3c(c2c1=O)CCCC3,2
COc1ccc(-c2ccc(/C=C(/C#N)S(=O)(=O)c3ccccc3)o2)cc1,29*
CC(C)N1CCN(c2ccc(C(=O)N3CCCC3)cn2)CC1,2
O=C(c1ccccc1)C1C2c3ccccc3C(c3ccccc32)C1C(=O)c1ccccc1 (centres undefined),5
COc1ccccc1C1C2=C(N=c3s/c(=C/c4cccc(OCC(=O)O)c4)c(=O)n31)c1ccccc1CC2 (centres undefined),30*
O=C1NN(c2ccccc2)C(=O)/C1=C/c1cccc(OCc2ccc(Cl)c(Cl)c2)c1,7
CC(C)C(=O)N1CCN(Cc2cccc(F)c2)CC1,-5
CCOc1ccccc1NC(=S)NC(=O)Cc1ccc(Cl)cc1,-5
CN1C(=S)N(c2ccc(Cl)cc2)C(=O)/C1=C/c1cn(CC(=O)NCc2ccco2)c2ccccc12,7
Cc1ccc(S(=O)(=O)Nc2ccccc2-c2ccccc2NS(=O)(=O)c2ccc(C)cc2)cc1,7
COCCNC(=O)CCC1CCN(C(=O)Nc2cc(OC)ccc2OC)CC1,5
Cc1ccc(NC(=O)Cn2c(=O)n(Cc3ccco3)c(=O)c3ccccc32)cc1,4
O=C1NN(c2ccc(F)cc2)C(=O)/C1=C/c1ccccc1,5
Cc1nc(SCCN2CCOCC2)cc(-c2ccccc2)n1,-3
SMILES,ROC1-CUL1 inh
CC(=O)c1ccc(NC(=O)CSc2nc3c(nnc4ccccc43)c(-c3ccc(C)cc3)c2C#N)cc1,-7
Cc1ccc(S(=O)(=O)N=C2C=C(C3C(=O)CC(C)(C)CC3=O)C(=O)c3ccccc32)cc1,-2
Cc1cccc(C2=NN3C(=N)/C(=C\c4ccc([N+](=O)[O-])o4)C(=O)N=C3S2)c1,106*
CC(=O)N1c2ccccc2C2(O)N=C(C)SC12 (centres undefined),44*
C=CCc1cc(/C=C2/SC(=O)NC2=O)cc(OCC)c1OCC,11
O=C1NN(c2ccc(I)cc2)C(=O)/C1=C\c1ccc(N2CCOCC2)cc1,-3
CC1(C)C2CCC1(C)C(OCC(O)CN1CCCC1)C2 (centres undefined),-2
Oc1ccc(NCc2ccccc2OCc2ccc(Cl)cc2)cc1,7
O=C1OC2(CCCC2)OC(=O)C1=Cc1ccc(Nc2ccc(F)cc2)o1,7
CCOc1ccc(S(=O)(=O)N2CCN(c3ccccc3)CC2)cc1CC,6
Cc1ccc(/C=C\c2ccc3ccccc3c2)cc1,-6
Oc1ccc(NCc2ccccc2OCc2ccccc2)cc1,6
Fc1ccccc1Cc1nn2c(Cc3ccccc3)nnc2s1,6
O=C(COC(=O)c1ccc(NC(=O)c2ccc(Cl)cc2)cc1)c1cccc([N+](=O)[O-])c1,2
CC(C)CCCC(C)C1CCC2[C@@H](C(=O)O)C([C@@]3(C)CCC=CC3=O)CC[C@]12C (some centres undefined),97*
O=C1Oc2cccnc2C(=O)C1C(c1ccc(Cl)cc1)C1C(=O)Oc2cccnc2C1=O (centres undefined),38*
COc1ccccc1OCC(N)=O,-8
CCOc1cc(/C=C2/SC(=O)N(CC)C2=O)c(Cl)cc1OC,-7
O=C1N=C(Cc2ccc(-c3ccccc3)o2)C(=O)N1Cc1ccc(Cl)cc1,6
CC(C)Oc1ccc([N+](=O)[O-])cc1N,-1
C=CCOc1c(Br)cc(CNC(C)(C)C)cc1OCC,66*
Cc1ccccc1NC(=O)CN1C(=O)S/C(=C/c2ccccc2)C1=O,-1
CC(C)CCNCc1ccc(-c2cccc(C(=O)O)c2)o1,3
COc1cc(/C=C2\C(=O)N(c3ccc(Cl)cc3)N=C2C(F)(F)F)ccc1OC(=O)c1ccco1,-3
CCN=C1CC=CC=C(C(=O)/C=C/c2ccc(Cl)cc2)C1=O,79*
SMILES,ROC1-CUL1 inh
C[C@@H](c1ccccc1)N1CCC1C(O)(C1CCCCC1)C1CCCCC1 (some centres undefined),-2
O=C1NC(=S)N=C1Cc1cc(Br)cc(Br)c1O,7
CN1CCN(CC(=O)N2CCC(=C3c4ccccc4CSc4ccccc43)CC2)CC1,3
Clc1ccc(-c2nnc(Nc3ccccc3)s2)c(Cl)c1,-3
Cc1ccc(-c2cc(C(=O)Nc3ccccc3C(N)=O)c3ccccc3n2)o1,1
CCCCC(CC)C(=O)Nc1cccc(Cl)c1 (centres undefined),4
Cc1ccc(N2C(=O)C(Cc3ccc(N(C)C)cc3)=NC2=S)cc1,-1
O=C1NN(c2cccc(Cl)c2)C(=O)/C1=C/c1cccs1,12
CCOC(=O)C1=C(C)N=c2s/c(=C\c3cc(Br)c(O)c(OC)c3)c(=O)n2C1c1ccc2c(c1)OCO2 (centres undefined),53*
COc1cc(/C=C2/C(=N)N3N=C(c4ccco4)SC3=NC2=O)cc(OC)c1OC,18
CCc1ccc(S(=O)(=O)n2nnc3ccccc32)cc1,26*
Cc1ccc(CCC(=O)N2CCC(Cn3cc(CO)nn3)CC2)cc1C,0
Cn1c(=O)c2c(ncn2CCCOC2c3ccccc3C=Cc3ccccc32)n(C)c1=O,1
O=C1N=C2C(C(=O)C1Cc1ccccc1)C(=O)N(c1ccccc1)C(=O)N2c1ccccc1 (centres undefined),11
Cc1c(C(=O)O)cccc1-n1c(C)cc(/C=N/Nc2ccc([N+](=O)[O-])cn2)c1C,82*
C=CCSc1nc2sc3c(c2c(=O)n1-c1ccccc1OC)CCC3,6
C[n+]1c2ccccc2n2nc3c(cc21)c1cccnc1c1ncccc31,-4

# Assay outcomes from PubChem.
